Y pestis TopoI: blocks Yersinia pestis topoisomerase I activity | Y. pestis Topo-I cleavage product accumulation, plate reader | activity, % at 10 µM | hit rate 0.064% among 360,000; in the data active means activity above about 50%, passing the limit was not always enough
Mtb BioA inh: BioA (M. tuberculosis) enzyme inhibition; hit rate 0.096% among 360,000; purified M. tuberculosis BioA enzyme, plate reader; AID 602481; inhibition, % at 9.99 µM; in the data active means inhibition above about 40%
TcdB GH inh: blocks C. difficile toxin B glycohydrolase activity; P18177; hit rate 0.24% among 350,000; AID 652162; TcdB glycohydrolase enzymatic assay, plate reader; inhibition, % at 9.99 µM; in the data active means inhibition above about 10%
FadD28 FP inh: blocks FadD28 binding to the bisubstrate probe. fluorescence polarization. hit rate 0.22% among 360,000. inhibition, % at 12.5 µM; in the data active means inhibition above about 8.5%, passing the limit was not always enough
BH1578 lux ind: quorum light induction in luxS cqsA deficient V. cholerae; activation, % at 18.7 µM; hit rate 0.16% among 350,000; V. cholerae BH1578 lux reporter, luminescence, 6 h; in the data active means activation mostly above about 9.7%, no sharp cut-off
Numbers without * were called inactive; i = inactive; . = no result shown. This is a sample that favours compounds with a hit; in the whole collection about 0.61% have one here.

SMILES	Y pestis TopoI	Mtb BioA inh	TcdB GH inh	FadD28 FP inh	BH1578 lux ind
Nc1nc(Cl)cc(NCCc2ccccc2)n1	.	.	3.2	.	.
CCOC(=O)[C@@H]1[C@H]2COc3ccc(Br)cc3[C@H]2N2C(=O)N(c3ccc(Br)cc3)C(=O)[C@]12C	9.0	-0.3	0.7	0.7	-1.0
COC(=O)C1=C(c2ccc(F)cc2OCc2ccccc2)C[C@@H]2CC[C@H]1N2C(=O)N1CCCC1	13.2	1.2	10.3*	-1.8	-0.4
C[C@H](CO)N1C[C@H](C)[C@H](CN(C)Cc2ccc(-c3ccccc3)cc2)Oc2ccc(N(C)C)cc2C1=O	.	3.3	-5.0	.	.
COc1cccc(CNC(=O)C[C@@H]2CC[C@H]3[C@H](COc4ccc(NC(C)=O)cc4C(=O)N3C)O2)c1	.	0.2	.	.	.
CCn1nnnc1NCc1ccc(Cl)cc1	1.7	1.6	-0.3	-0.5	6.7
CCN(Cc1ccccc1)S(=O)(=O)c1ccc2c(c1)NC(=O)CS2	23.0	1.8	1.9	-4.9	-0.3
CCn1c(C)nc2cc(C(=O)N/N=C/c3ccc(O)cc3)ccc21	-0.5	.	13.8*	-0.3	-0.3
O=C1NC(=S)S/C1=C\c1ccc(SCc2ccco2)o1	-15.7	4.1	.	45.2*	-0.6
CCN(C(=O)COC(=O)c1cccnc1SC)C1CCCCC1	4.5	-0.4	14.7*	.	i
Cc1cnc(C(=O)Nc2ccc(-n3cnnn3)cc2)cn1	5.9	22.8	.	-1.7	3.7
O=C(O)c1cccc2c1NC(C(=O)O)C1CC(Sc3ccccc3[N+](=O)[O-])C(Cl)C21 (stereo not given)	-28.6	7.6	.	55.0*	i
CC(C)c1ccc(OCCCCN2CCCCC2)cc1	-0.6	0.3	0.7	-1.6	i
Cc1ccn2c(Cc3ccccc3)c(-c3ccc(F)cc3)nc2c1	42.6	-0.9	10.1*	-2.5	-0.4
Cc1ccc(-c2cc(C(=O)OC3CCOC3=O)c3ccccc3n2)c(C)c1 (stereo not given)	24.6	-0.5	18.0*	-12.3	-1.4
Clc1ccc(-c2nc3ccc(Cl)cn3c2Cc2ccccc2)cc1	19.5	-0.6	12.9*	-2.5	-0.4
Cc1cccc(C2C3=C(Nc4[nH]n(-c5ccccc5)c(=O)c42)c2ccccc2C3=O)c1 (stereo not given)	-21.3	.	-7.1	22.3*	-0.8
CCOC(=O)CNc1nc(C(C)(C)C)nc2c1nnn2Cc1ccccc1	58.7*	-0.8	0.6	-1.5	1.9
CCC(=O)N1[C@H](CO)[C@H]2c3ccccc3N(C(=O)c3cnccn3)C[C@H]21	.	-3.7	-0.8	.	.
COc1ccccc1C1/C(=C(/O)c2ccccc2)C(=O)C(=O)N1CC(C)O (stereo not given)	-0.1	1.2	.	10.0*	3.2
COc1ccc(NC2CCCN(C(=O)CN3CCOC3=O)C2)cc1OC (stereo not given)	-0.5	1.1	11.5*	-2.4	2.6
O=C(C[C@H]1CC[C@@H](NC(=O)Nc2ccccc2F)[C@H](CO)O1)NCc1ccc(F)cc1	.	.	-0.3	.	.
Oc1ccc(CCNc2ncnc3ccc(Cl)cc23)cc1	-3.6	0.1	11.5*	-3.6	-0.3
O=C(Nc1ccc(F)cc1)N1C[C@@H]2[C@H](c3ccccc31)[C@@H](CO)N2C(=O)c1ccccc1	.	-3.5	-0.2	.	.
CCn1c(C)nc2cc(C(=O)N/N=C/c3ccc(OC)c(O)c3)ccc21	-7.1	.	10.8*	-5.0	-0.4
SMILES	Y pestis TopoI	Mtb BioA inh	TcdB GH inh	FadD28 FP inh	BH1578 lux ind
COc1ccc(CN(C)c2ncnc(N)n2)cc1	-2.2	-1.2	.	-1.6	16.7*
CCNC(=O)C[C@@H]1CC[C@@H](NS(=O)(=O)c2ccc(C)cc2)[C@@H](CO)O1	.	-2.2	-1.5	.	.
CSc1cccc(NC(=O)CCc2ccccc2)c1	12.2	.	10.6*	-1.6	-0.3
COc1cc(C(=O)Nc2ccc3c(c2)OCO3)ccc1-n1cnnn1	3.1	2.5	.	2.1	0.8
O=C(O)c1cc(Br)ccc1NN=C1CCCCC1	1.1	.	-1.2	12.3*	i
CC(=O)c1cccc(-c2ccnc3c2CC(C(=O)NCc2ccccc2)O3)c1 (stereo not given)	-1.1	-0.6	10.1*	-2.0	-0.3
Cc1cccc(S(=O)(=O)N2CCCCN3[C@H](CO)[C@H](c4ccc(-c5ccncc5)cc4)[C@@H]3C2)c1	.	-1.8	-0.8	.	.
Cc1cc(C(=O)CSc2nc(N)cc(=O)[nH]2)c(C)n1CC1CCCO1 (stereo not given)	1.4	-3.0	11.6*	-2.9	i
Cc1ccc(Cc2c(-c3ccccc3)nc3cc(C)ccn23)cc1	36.3	-0.8	1.3	-3.2	-0.4
CC(C)OC(=O)C(C)Nc1n[nH]c(=S)[nH]c1=O (stereo not given)	-6.3	.	0.2	1.0	-0.5
CCNC(=O)C[C@@H]1CC[C@H]2[C@@H](COC[C@H](O)CN2Cc2ccccc2F)O1	.	-1.7	-0.8	.	.
CN(C)C(=O)C[C@@H]1C[C@H]2c3cc(NC(=O)c4ccc5c(c4)OCO5)ccc3O[C@H]2[C@@H](CO)O1	.	0.2	1.2	.	.
CCCc1cc(-c2n[nH]c(C(=O)OCC)c2-c2cscn2)c(O)cc1O	16.8	3.6	21.5*	-3.2	-0.4
CCOC(=O)c1ccc(-n2c(CCC(=O)O)ccc2-c2ccc(F)cc2)cc1	7.8	1.7	17.0*	-0.7	-0.5
Cc1ccc(N2C(=O)CS/C2=C(\C(Cl)=C(Cl)Cl)[N+](=O)[O-])cc1	-12.5	1.7	0.1	-0.2	i
COc1ccc(-c2ccc3c(c2)[C@H]2[C@H](CCN2C(=O)C2CC2)[C@H](CO)N3C)cc1	.	1.0	-0.4	.	.
CCOc1ccccc1C1CC(=O)NC(SCC(=O)Nc2nccs2)=C1C#N (stereo not given)	2.9	-0.1	.	-5.4	i
N#CC1=C(N)C2=C(N3CCCCC3)CCCC2C1(C#N)C#N (stereo not given)	-6.0	1.6	.	45.5*	0.1
Cc1cc(C(=O)CSc2nc(N)cc(N)n2)c(C)n1CC1CCCO1 (stereo not given)	7.0	3.7	0.2	0.5	i
CCCCC(CC)COC(=O)c1ccccc1C(=O)OCC(CC)CCCC (stereo not given)	60.8*	-0.4	0.6	-1.3	-0.7
Oc1ccc(CCc2ccccn2)cc1	6.6	-0.1	13.9*	0.2	i
Nc1nc(Cl)cc(Oc2ccc(Cl)cc2)n1	9.2	.	-0.5	0.5	i
CCOC(=O)Cc1cc(=O)n2[nH]c(-c3ccccc3)cc2n1	-8.9	0.4	2.0	-2.9	-5.9
COc1ccc(-c2ccc3[nH]c4c(c3c2)CCN2C(=O)[C@@H]([C@H](C)O)[C@@H](N(C)C(=O)Nc3cc(Cl)cc(Cl)c3)C[C@@H]42)cc1	15.7	-0.2	-0.2	40.6*	i
O=C(NCC(c1ccco1)N1CCCC1)c1ccc(Cl)cc1 (stereo not given)	4.9	-1.1	.	-0.4	i
SMILES	Y pestis TopoI	Mtb BioA inh	TcdB GH inh	FadD28 FP inh	BH1578 lux ind
COC(=O)C(CC#Cc1ccc2c(c1)[C@]1(C(=O)N2)[C@H](c2ccccc2OCCO)N2[C@H](c3ccccc3)[C@H](c3ccccc3)OC(=O)[C@H]2[C@@H]1C(=O)NC[C@H](O)c1ccccc1)C(=O)OC	.	-2.7	-0.9	.	.
Cc1cc(/C=C(\C#N)C(=O)N2CCCCC2)cc(C)c1O	8.6	0.4	12.1*	-1.5	-4.8
CCCSC1=N/C(=C\c2ccc([N+](=O)[O-])o2)C(=O)S1	-11.6	-1.2	-0.4	11.7*	i
O=C(C[C@H]1CC[C@@H]2[C@H](COC[C@@H](O)CN2Cc2cccc(Cl)c2)O1)N1CCOCC1	.	0.3	-0.8	.	.
O=C(CS(=O)(=O)Cc1ccccc1)Nc1ccc(S(=O)(=O)N2CCCCCC2)cc1	10.7	2.3	.	23.6*	.
CCn1c(=O)n(CC)c2cc(N3CCCC3)c(NC(=O)c3ccc(F)cc3)cc21	16.1	16.7	0.0	0.9	i

From PubChem BioAssay
